TDP1 cell CPT = qHTS for Inhibitors of human tyrosyl-DNA phosphodiesterase 1 (TDP1): qHTS in cells in presence of CPT; AID 686979, 2013; Potency, µM (top dose mostly 46.2 µM), for inactives: top-dose activity change, negative = growth inhibition, usual class: inhibitors; 12% of 420,000 active; chicken DT40 Tdp1-/-;hTDP1 cells + 20 nM CPT, ATP luminescence, 48 h; also: potency is read from the fitted curve at half-maximal effect; nearly all actives have a fitted effect of over 55% in size
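Chicken DT40 Tdp1-/- cells stably complemented with human TDP1 were seeded at 400 cells/well in medium containing 20 nM camptothecin, exposed to pin-transferred compounds, and grown at 37 °C for at least 48 hr. Viability was read as ATP luminescence.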
IL1B secr inh = qHTS for Inhibitors of Inflammasome Signaling: IL-1-beta AlphaLISA Primary Screen. THP-1 LPS/ATP IL-1B secretion, AlphaLISA, 16 h; stronger effect = lower value. activity change, % at 57.5 µM. 4.7% of 360,000 active. AID 743279, 2014; in the data active = activity change below about -50%; inconclusive = mostly about -30% to -49%
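THP-1 cells pretreated 1 hr with compounds (up to 57.5 uM final), then stimulated with LPS (250 ng/mL final) plus ATP (1.25 mM final); secreted IL-1B measured by AlphaLISA after 16 hr, decreased signal indicating inhibition.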
DT40 TDP1 no CPT = qHTS for Inhibitors of human tyrosyl-DNA phosphodiesterase 1 (TDP1): qHTS in cells in absence of CPT | Potency, µM (series often up to 46.2 µM), inactives show at the highest dose activity change, negative = growth inhibition, usual class: inhibitors | DT40 Tdp1-/- hTDP1 cells, no CPT, ATP luminescence, 48 h | 15% of 420,000 active; also: potency is read from the fitted curve at half-maximal effect; nearly all actives have a fitted effect of over 55% in size
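Compound effects on proliferation are scored in DT40 Tdp1-/-;hTDP1 cells in the absence of CPT. ATP levels (CellTiter-Glo luminescence) are recorded after a ≥48 hr, 37 °C incubation.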
ELG1 DNA repair = qHTS screen for small molecules that inhibit ELG1-dependent DNA repair in human embryonic kidney (HEK293T) cells expressing luciferase-tagged ELG1; HEK293T ELG1-luciferase reporter, luminescence, 16 h; DNA damage induced by 5-fluorouridine; Potency, µM (doses to about 46.1 µM), inactives show at the top dose activity change, negative = inhibition, usual class: inhibitors; 2.3% of 330,000 active; also: potency is read from the fitted curve at half-maximal effect; nearly all actives have a fitted effect of over 55% in size
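Quantitative HTS, concentration-response format. 2,000 cells/well co-treated with 5-fluorouridine and compound, 16 hr in 5% CO2 at 37 °C; ONE-Glo luminescence read after 30 min.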
HT1080 IDH1KD tx = qHTS for induction of synthetic lethality in tumor cells producing 2HG: qHTS for the HT-1080-IDH1KD cell line; HT-1080 IDH1 knockdown viability, ATP luminescence, 48 h; Potency, µM (titrated, usually from 46.1 µM), for inactives: at the highest dose activity, negative = toxicity, usual class: cytotoxic; 2% of 360,000 active;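 also: potency is read from the fitted curve at half-maximal effect; 0% = DMSO wells and -100% = cell-free medium wells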
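After a 2 h attachment period, IDH1KD HT-1080 cells took pin-transferred compound for 48 h at 37 °C; ATP-based luminescence after 10 min room-temperature reagent incubation reported viability.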
HT1080-NT tox = qHTS for induction of synthetic lethality in tumor cells producing 2HG: qHTS for the HT-1080-NT fibrosarcoma cell line; HT-1080-NT fibrosarcoma viability, CellTiter-Glo ATP luminescence, 48 h; 1.6% of 360,000 active; Potency, µM (highest dose often 46.1 µM), for the others: at the top dose activity, negative = less viability, hits mostly cytotoxic; AID 686970, 2013;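 also: NT is the 2HG producing partner of a matched IDH1 knockdown line; potency is read from the fitted curve at half-maximal effect; 0% = DMSO-treated cells and -100% = media-only wells without cells; nearly all actives have a fitted effect of over 55% in size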
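HT-1080-NT fibrosarcoma cells (2HG-overproducing), 750 cells/well in RPMI with 5% FBS, dosed after 2 h and incubated 48 h at 37C. CellTiter-Glo luminescence normalized to DMSO and no-cell wells; concentration-response curves fitted and classed.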
Numbers without * were called inactive; ? = inconclusive; nt = not tested or not shown; [ ] = remark or other dose. Shown are actives, neighbours in structure and some others; about 19% of the full set was active somewhere. Unless noted, calls follow the shape of the dose curve; as a rule, active = well fitted curve in the direction sought with a large enough effect; inconclusive = small, poorly fitted or top-dose-only effect, or another doubt; inactive = no such curve, though single readings can be large; an effect the other way counts as inactive or inconclusive. Unless noted, % is scaled to controls: 0 for no effect and ±100 for the full control effect.

SMILES | TDP1 cell CPT | IL1B secr inh | DT40 TDP1 no CPT | ELG1 DNA repair | HT1080 IDH1KD tx | HT1080-NT tox
Cc1cc2n(n1)CCC(=O)N2Cc1ccc(C(=O)Nc2cccc(C(F)(F)F)c2)cc1 | 14.6µM* | nt | 14.6µM* | nt | nt | nt
CC1=C(C(=O)N(C)C)CC(CC(=O)NC(c2ccccc2)c2ccccc2)C(=O)N1CCC1=CCCCC1 (centres undefined) | ? | -16.2 | 20.6µM* | nt | -1.2% | -1.6%
CC(C)(C)NC(=S)N1CCC(C(=O)c2ccc(Cl)cc2)CC1 | -11.3% | -6.2 | -2.3% | 9.9% | 13.0% | 13.5%
CN1CCC(N(C)C(=O)c2ccc(Cl)c(S(=O)(=O)N(C)c3ccc(Cl)cc3)c2)CC1 | ? | -5.8 | ? | -15.5% | -4.8% | -7.1%
CCCN1CCN(C(c2cc3cc(OCC)ccc3[nH]c2=O)c2nnnn2C2CCCCC2)CC1 (centres undefined) | ? | 26.8 | ? | 23.8% | ? | ?
O=C(Nc1ccc(Cc2nc3ccccc3s2)cc1)c1ccncc1 | ? | 0.0 | 11.6µM* | ? | -24.5% | -26.7%
O=C(Nc1ccc(S(=O)(=O)N(Cc2ccccc2)c2ccccc2)cc1)c1ccc([N+](=O)[O-])cc1 | 2.91µM* | nt | ? | nt | nt | nt
O=C1OCC(O)=C1Cc1ccccc1 | -23.7% | 6.0 | ? | nt | 5.3% | 8.4%
Cc1ccc(Sc2c(C(=O)Nc3ccc(F)cc3F)c(C(F)(F)F)nn2C)cc1 | 18.4µM* | 0.0 | ? | ? | -16.8% | 2.6%
CC(=O)N1CCc2cc(C(=O)CN3CCN(c4cccc(Cl)c4)CC3)ccc21 | 14.6µM* | 14.7 | 20.6µM* | ? | 1.1% | 6.7%
Cc1ccc2nc3c(c(N)c2c1)CCN3C | ? | ? | ? | -3.7% | ? | ?
CCOc1ccc(NC(=O)Cn2nc(Cc3ccncc3)c3ccccc3c2=O)cc1 | -5.9% | nt | -10.3% | nt | nt | nt
COc1ccc(N=C2C(=Nc3ccc(OC)cc3)N(c3ccc(N(C)C)cc3)C(=S)N2c2ccc(OC)cc2)cc1 | 0.651µM* | 72.2 | 1.03µM* | ? | ? | ?
O=C(O)COc1ccccc1/C=C1\C(=O)Nc2ccc(Br)cc21 | 12.0% | 29.2 | 4.9% | -7.7% | 5.8% | 1.1%
CCCSc1ncc(Cl)c(C(=O)Nc2ccc(S(=O)(=O)N3CCC(C)CC3)cc2)n1 | ? | nt | 14.6µM* | nt | nt | nt
CN(C)C(CNc1ncnc2sc3c(c12)CCCCC3)c1ccco1 (centres undefined) | ? | -51.4* | 18.4µM* | -8.9% | -23.5% | -20.1%
CCN(CC)C(=O)C1=C(C)N(CCC2=CCCCC2)C(=O)C(CC(=O)NC(c2ccccc2)c2ccccc2)C1 (centres undefined) | 18.4µM* | 2.7 | ? | nt | -7.6% | -9.9%
COC(=O)C1=C(C)NC2=C(C(=O)c3ccccc32)C1c1cccc(OC)c1 (centres undefined) | -23.6% | -19.4 | 4.7% | -3.8% | -1.4% | 13.5%
CC1(C)CC(C(CC(=O)O)c2ccccc2)CCO1 (centres undefined) | 0.3% | 8.3 | 1.4% | -33.0% | 0.8% | 0.6%
Cc1ccc(C(Sc2ccccc2)C(Cn2cncn2)C(=O)c2ccccc2)cc1 (centres undefined) | ? | -29.5 | 23.1µM* | ? | ? | ?
Cc1ccc(Cl)cc1N(C)C(=O)c1sc2nc3n(c(=O)c2c1C)CCCC3 | ? | nt | 16.4µM* | nt | nt | nt
CCOC(=O)[C@]12CCC=C1N(Cc1ccccc1)C(=O)[C@H](CC(=O)NCc1cccc(C(F)(F)F)c1)C2 | ? | ? | 23.1µM* | nt | ? | ?
CCOc1ccc(S(=O)(=O)NCCC(=O)OCC(=O)N2CC(=O)Nc3ccccc32)cc1 | 5.4% | 21.2 | 11.5% | 3.2% | -2.0% | 2.4%
COc1ccc(CCNC(=O)CCS(=O)(=O)Cc2ccccc2C)cc1OC | -5.2% | -6.8 | 7.0% | -1.9% | 12.1% | 8.2%
CCCCCCCC#Cc1ccccc1/C=N/S(=O)c1ccc(C)cc1 (centres undefined) | 11.6µM* | 32.1 | 18.4µM* | 14.0% | 4.9% | 12.5%
SMILES | TDP1 cell CPT | IL1B secr inh | DT40 TDP1 no CPT | ELG1 DNA repair | HT1080 IDH1KD tx | HT1080-NT tox
Cc1ccc(NC(=O)c2cc(S(=O)(=O)N3CCCC3)c[nH]2)c(C)c1 | -0.6% | 19.5 | -17.2% | -12.3% | 2.0% | -0.8%
CCc1ccc(S(=O)(=O)NCc2nc(N3CCCC3)c3cccc(C)c3n2)cc1 | 7.1%[9.04 µM] | nt | ? | nt | nt | nt
COc1cc2cc(CN(CCc3cccc(C)c3)C(=S)NCCCN3CCOCC3)c(=O)[nH]c2cc1OC | ? | -61.7* | ? | ? | ? | -1.0%
CCC(C)(C)NC(=O)C(c1ccc(F)cc1)N(Cc1ccco1)C(=O)c1cnccn1 (centres undefined) | -7.2% | -83.2* | -1.2% | 5.4% | 1.7% | -9.4%
Cc1cc2c(cc1S(=O)(=O)Nc1cccc(Cl)c1C)n(C)c(=O)c(=O)n2C | 5.9% | nt | ? | nt | nt | nt
Cc1[nH]c2ccccc2c1/C=C/c1c[nH]c2ccccc12 | ? | nt | 11.2µM* | nt | nt | nt
c1cc2c(c(NCc3ccncc3)c1)CCCC2 | 11.6µM* | 16.5 | 11.6µM* | -18.2% | -10.7% | -6.2%
C=CCS/C(=N\n1cnc2ccccc2c1=O)N(CC)CC | ? | 34.1 | 18.4µM* | 15.8% | 8.9% | 2.5%
CC(=O)Nc1ccc(/C=C2\C=C(C(O)c3ccc(NC(C)=O)cc3)c3ccccc32)cc1 (centres undefined) | 20µM* | nt | 10µM* | nt | nt | nt
CC(Oc1ccccc1C(N)=O)C(=O)Nc1ccc(S(=O)(=O)N2CCCC2)cc1 (centres undefined) | ? | 22.4 | -28.5% | ? | -12.3% | -15.9%
